L3MBTL1 inh: inhibitors of human L3MBTL1; AlphaScreen L3MBTL1–H3K9me1 peptide binding; Potency, µM (series often up to 57.1 µM), without a hit: at the highest dose activity, negative = inhibition, most hits filed as inhibitors; 230,000 compounds, 0.66% hits; AID 485360; note: nearly all actives have a fitted effect of over 60% in size
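L3MBTL1 50 nM + b-AHA-H3(1-15)K9me1 75 nM, 30 min RT; compound added, 30 min RT; streptavidin donor/Ni-chelate acceptor beads 10 ug/mL each final, 30 min RT dark; AlphaScreen read.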
APE1 inh-1: inhibitors of human APE1 endonuclease; Potency, µM (series often up to 65.8 µM), for the others: at the top dose activity change, negative = inhibition, most hits filed as inhibitors; 350,000 compounds, 0.35% hits; P27695; recombinant APE1, TAMRA/BHQ-2 abasic DNA cleavage fluorescence; AID 2517;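 note: plate controls were vehicle for no effect and reference inhibitor for full effect; nearly all actives have a fitted effect of over 55% in size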
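APE1 at 0.75 nM final was preincubated with compound 15 min at room temperature, then 50 nM double-stranded THF abasic-site substrate (5'-TAMRA/3'-BHQ-2) was added. Fluorescence (ex 525/em 598 nm) was read kinetically; third-minus-first read gave activity.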
BLM inh: Bloom syndrome helicase (human) inhibition | Potency, µM (doses to about 56.1 µM), for inactives: at the highest dose activity change, negative = inhibition, hits mostly inhibitors | P54132 | AID 2528 | 350,000 compounds, 0.2% hits | recombinant BLM DNA unwinding, fluorescence dequenching;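 note: plate controls were vehicle for no effect and no enzyme for full effect; nearly all actives have a fitted effect of over 35% in size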
JMJD2E inh: blocks human JMJD2E demethylase activity; JMJD2E catalytic domain, FDH-coupled NADH fluorescence (FDH is formaldehyde dehydrogenase); Potency, µM (highest dose often 57.1 µM), without a hit: top-dose activity change, negative = inhibition, usual class: inhibitors; 230,000 compounds, 1.6% hits; active = well fitted inhibition curve with a large enough effect, not every such curve was filed as active; inconclusive = small, poorly fitted or top-dose-only effect, or another doubt; inactive = no such curve, though single readings can be large or run the other way;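 note: 0% = wells with enzyme and -100% = buffer wells without enzyme; nearly all actives have a fitted effect of over 50% in size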
Target sequence (B2RXH2 1-337 limits assumed): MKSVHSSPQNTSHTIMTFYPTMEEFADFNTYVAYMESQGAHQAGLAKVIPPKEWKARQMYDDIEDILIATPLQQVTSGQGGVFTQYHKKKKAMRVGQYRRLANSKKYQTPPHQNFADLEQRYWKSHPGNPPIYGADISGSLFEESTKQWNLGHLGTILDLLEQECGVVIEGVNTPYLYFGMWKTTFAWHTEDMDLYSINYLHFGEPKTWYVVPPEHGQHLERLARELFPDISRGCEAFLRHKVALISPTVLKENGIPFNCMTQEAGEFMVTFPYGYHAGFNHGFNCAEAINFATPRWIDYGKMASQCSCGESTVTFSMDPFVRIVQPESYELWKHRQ
RECQ1 inh-1: inhibitors of human RECQ1 DNA helicase; P46063; RECQ1 DNA unwinding, red fluorescence kinetic read; Potency, µM (highest dose often 57.3 µM), for inactives: at the highest dose activity, negative = inhibition, actives largely listed as inhibitors; 240,000 compounds, 0.54% hits; AID 2549;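 note: plate controls were vehicle for no effect and no enzyme for full effect; nearly all actives have a fitted effect of over 30% in size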
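RECQ1T1 50 nM; forked duplex (20 bp + 30-nt ss tails) 200 nM, ATP 2 mM final; pH 8.0, 2 mM MgCl2, 2.5 ug/ml poly(dI-dC); 15 min compound preincubation; discontinuous kinetic read over 2 h at RT.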
GoLoco inh red: RGS12 GoLoco-Gai1 interaction inhibition; P63096; Gai1:RGS12 GoLoco peptide FP, rhodamine, 10 min; Potency, µM (highest dose often 61.6 µM), without a hit: at the top dose activity, negative = inhibition, actives largely listed as inhibitors; 230,000 compounds, 0.44% hits; AID 880; active = well fitted inhibition curve with a large enough effect, not every such curve was filed as active; inactive = no such curve, though single readings can be large or run the other way; note: nearly all actives have a fitted effect of over 30% in size
DNA dye displace: DNA dye displacement counter-screen activity; shares compounds with APE1 inh-1; DNA fluorescent dye displacement counterscreen, fluorescence; Potency, µM (series often up to 28.5 µM), for inactives: at the top dose activity change, negative = inhibition, usual class: inhibitors; 480 compounds, 7% hits;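 note: loss of thiazole orange fluorescence as the dye is displaced from duplex DNA; 0% = ThO with dsDNA and no compound and -100% = ThO without dsDNA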
Endo IV inh: counter-screen for APE1 inhibitors: inhibitors of E. coli endonuclease IV | AID 2565 | E. coli Endo IV, fluorogenic AP-site DNA cleavage | 560 compounds, 4% hits | shares compounds with APE1 inh-1 | Potency, µM (titrated, usually from 27.1 µM), for the others: at the highest dose activity change, negative = inhibition, most hits filed as inhibitors;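 note: plate controls were uninhibited enzyme wells for no effect and no enzyme buffer wells for full effect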
APE1 inh-2: confirmation of inhibitors of human APE1 endonuclease | shares compounds with APE1 inh-1 | purified APE1, fluorogenic abasic-site DNA cleavage | Potency, µM (highest dose often 57.1 µM), without a hit: top-dose activity change, negative = inhibition, most hits filed as inhibitors | 750 compounds, 44% hits | AID 2572; note: nearly all actives have a fitted effect of over 30% in size
APE1 FP inh: displaces DNA from human APE1 in FP assay | shares compounds with APE1 inh-1 | APE1 binding to TAMRA-labelled double-stranded DNA, fluorescence polarization displacement | Potency, µM (series often up to 28.5 µM), inactives show at the top dose activity, negative = inhibition, actives largely listed as inhibitors | 480 compounds, 7% hits | AID 2573
RECQ1 conf: confirmation of human RECQ1 helicase inhibitors. shares compounds with RECQ1 inh-1. RECQ1 helicase DNA unwinding, fluorescence. Potency, µM (highest dose often 229 µM), for inactives: at the top dose activity change, negative = inhibition, most hits filed as inhibitors. 610 compounds, 28% hits; note: nearly all actives have a fitted effect of over 45% in size
RECQ1 ADP FP: displaces ADP in a fluorescence polarization counter-screen for RECQ1 hits; shares compounds with RECQ1 inh-1; ADP fluorescence polarization displacement counterscreen; Potency, µM (series often up to 228 µM), for the others: top-dose activity change, negative = inhibition, actives largely listed as inhibitors; 530 compounds, 27% hits; AID 2711; note: nearly all actives have a fitted effect of over 45% in size
RECQ1 inh-2: blocks human RECQ1 DNA unwinding. Potency, µM (doses to about 119 µM), for inactives: top-dose activity, negative = inhibition, usual class: inhibitors. 1,100 compounds, 15% hits. recombinant RECQ1 DNA unwinding, red fluorescence. shares compounds with RECQ1 inh-1; note: nearly all actives have a fitted effect of over 50% in size
An asterisk follows results filed as active; i = inactive; u = inconclusive; x = not tested or not shown; [ ] = remark or other dose. Only a selection was taken, and hits are over-represented in it overall. Unless noted, calls come from the whole dose curve; as a rule, active = well fitted curve in the direction sought with a large enough effect; inconclusive = small, poorly fitted or top-dose-only effect, or another doubt; inactive = no such curve, though single readings can be large; an effect the other way counts as inactive or inconclusive. Unless noted, % is set by controls: 0 for no effect and ±100 for the full control effect; potency is the fitted concentration of half-maximal effect.

SMILES	L3MBTL1 inh	APE1 inh-1	BLM inh	JMJD2E inh	RECQ1 inh-1	GoLoco inh red	Endo IV inh	APE1 inh-2	RECQ1 conf	RECQ1 ADP FP	others
COc1ccc(-c2nn(-c3ccccc3)cc2C(=O)Nc2nccs2)cc1	x	-8%	-8%	u	i	5%	x	x	x	x
Cc1nn(-c2ccccc2)c(C)c1S(=O)(=O)O	-7%	-1%	-6%	u	7%	15%	x	u	x	x
COc1cc(N/N=C/c2ccc(N(C)C)cc2)ncn1	u	1%	-8%	u	16%	19%	x	x	x	x
O=C(O)C[C@@H]1C(=O)O[C@@H]2C(COC(=O)c3cc(O)c(O)c(O)c3)O[C@@H](OC(=O)c3cc(O)c(O)c(O)c3)[C@@H](OC(=O)c3cc(O)c(O)c4c3[C@H]1[C@H](O)C(=O)O4)[C@H]2OC(=O)c1cc(O)c(O)c(O)c1 (stereo partly drawn)	x	0.0089µM*	0.1µM*	0.71µM*	0.11µM*	-13%	u	0.0022µM*	0.45µM*	32µM*	DNA dye displace=u;APE1 FP inh=u
CCN(c1ccccc1)S(=O)(=O)c1cc(C(=O)OC(C)C(=O)Nc2ccc3c(c2)OCCO3)ccc1C (stereo not drawn)	-17%	11µM*	-14%	1%	-12%	16%	-7%	14µM*	x	x	DNA dye displace=18%;APE1 FP inh=u
COc1ccccc1N1CCN(Cc2ccc(O)c3ncccc23)CC1	x	8%	0%	1%	-3%	-5%	x	x	x	x
O=C[C@@H]1CCCN1C(=O)[C@@H]1CCCN1C(=O)OCc1ccccc1	x	0%	x	x	1%	-14%	x	x	x	x
CO[C@@H](C(C)C)[C@@H](C)[C@@H]1OC(=O)C[C@@H]1O	x	39%[12.4 µM]	4%[12.4 µM]	x	-3%[11.5 µM]	x	x	x	x	x
Cc1ccc(CNC(=O)CCS(=O)(=O)c2ccc(Br)cc2)cc1	x	u	-17%	11µM*	u	-22%	x	u	x	x	RECQ1 inh-2=u
Cn1c(SCC(=O)Nc2ccc3nc(SCC(=O)N4CCCC4)sc3c2)nnc1-c1ccc(N)cc1	x	10µM*	-29%	2%	0.63µM*	7%	x	u	7.1µM*	u	RECQ1 inh-2=u
